Assay results taken from PubChem BioAssay (NCI).
About 83,000 compounds went through this panel and 20% of them were active in at least one assay; those are over-represented in the sample as a whole.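 Single-dose data. Exposure time 48 hours. Values below 10 considered active.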 A number with no mark means an inactive call. Active and inactive are the calls of the source.

tested on: SNB-19 CNS; experiment: NCI-60 one-dose screen, 48 h (100 = growth as untreated, 0 = no growth, -100 = all killed); details: 10 µM unless noted

Going from `CN(C)CCN1C(=O)c2cccc3c(-c4ccc(-c5nc6c7ccccc7c7ccccc7c6[nH]5)cc4)ccc(c23)C1=O` to `COc1cc2ccccc2cc1C(=O)NC(=S)Nc1ccc(-c2nc3ccccc3[nH]2)cc1`, the growth falls from 110% to 86.6%.

First: O=C(Nc1ccc(N2CCCCC2)c(Cl)c1)c1ccc(Br)o1
Second: CSc1ccc(Cl)c(C(=O)Nc2sccc2C(N)=O)c1
The growth of the first is lower: 78.3% for the first, 80.6% for the second.

Going from `COc1ccc(OC)c(Nc2nc3nonc3nc2Nc2cccc(Br)c2)c1` to `COc1cc(/C=C/c2nc(Nc3ccc(S(=O)(=O)Nc4cc(C)on4)cc3)c3ccccc3n2)ccc1O`, the growth rises from 14.6% to 64.3%.

Compared with `COc1cc(/C=C/C(=O)c2cccc(-n3cc(-c4ccccc4)[nH]c3=O)c2)cc(OC)c1OC`, `COc1ccc(-c2nc3ccccn3c2/C=C/C(=O)c2cc(OC)c(OC)c(OC)c2)cc1` is higher in growth: 20.2% for the first, 72.4% for the second.

First: Fc1ccc(Nc2nc(Nc3ccc(-c4nc5ccccc5[nH]4)cc3)c3cn[nH]c3n2)cc1
Second: Cc1nc(Nc2ccc(S(=O)(=O)Nc3cc(C)on3)cc2)c2ccccc2n1
The growth of the first is lower: 87.6% for the first, 110% for the second.

First: COc1ccc(-c2nc3sc4c(c3c(=O)[nH]2)CCCC4)c2ccccc12
Second: N#Cc1c(NC(=O)c2ccccc2I)sc2c1CCCC2
The growth of the first is lower: 36% for the first, 39.2% for the second.

First: O=[N+]([O-])c1ccccc1C(O)Cc1ccc2ccccc2n1 (centres undefined)
Second: COc1cc(-c2cccc([N+](=O)[O-])c2)c(-c2nc(-c3ccccc3)c(-c3ccccc3)n2C2CC2)cc1OC
The growth of the first is higher: 101% for the first, 80.4% for the second.

Compared with `NC(=O)c1c(NC(=O)c2ccc(C(F)(F)F)cc2Cl)sc2c1CCC(=O)C2`, `O=C(/C=C/C12c3ccccc3C(c3ccccc31)C1C(=O)NC(=O)C12)c1ccc(Cl)cc1` (centres undefined) is higher in growth: 14% for the first, 17.3% for the second.

First: COc1cc(CNC(=O)/C=C/C=C/c2ccc3c(c2)OCO3)ccc1OCc1cn(-c2ccc(Cl)c(Cl)c2)nn1
Second: COc1cc2c(=O)n(CCCn3ccnc3)c3c4cc5c(cc4ccc3c2cc1OC)OCO5
The growth of the first is higher: 20.5% for the first, 19.3% for the second.

Going from `O=S(=O)(Nc1ccsc1-c1nc(-c2ccccc2)no1)c1cc(Cl)cc(Cl)c1` to `Cc1cc(C(c2ccccc2)c2ccccc2)ccc1NS(=O)(=O)c1ccccc1`, the growth rises from 98.8% to 101%.

Compared with `C[C@H]1[C@H]2C3=CC[C@@H]4[C@@]5(C)C/C(=C/c6ccncc6)C(=O)C(C)(C)[C@@H]5CC[C@@]4(C)[C@]3(C)CC[C@@]2(C(=O)N2CCN(C)CC2)CC[C@@H]1C`, `CC(C)CCC[C@@H](C)[C@H]1CCC2C3=CCC4C(=O)C=CC(=O)C4C3CC[C@@]21C` (some centres undefined) is lower in growth: 78.2% for the first, 38.2% for the second.

Going from `C=C1C(=O)O[C@H]2[C@H]1CC/C(C(=O)NCCCCCCCCNC(=O)/C1=C/CC[C@@]3(C)O[C@H]3[C@H]3OC(=O)C(=C)[C@@H]3CC1)=C\CC[C@@]1(C)O[C@@H]21` to `C[C@@H]1CC[C@@H]2[C@@H]1[C@H](OC(=O)/C=C/c1ccccc1)[C@]1(CCCOCCOCCOCCOC(=O)CCCC[C@@H]3SC[C@@H]4NC(=O)N[C@@H]43)C[C@@H](OC(=O)CO)[C@@]2(C)O1`, the growth rises from 99.3% to 106%.

First: CC(C)OC(=O)NNC(=O)c1ccncc1
Second: COc1cc(NC(=O)c2cccc(-c3cc(=O)c4c(O)c(OC)c(OC)cc4o3)c2)cc(OC)c1OC
The growth of the first is higher: 105% for the first, 50% for the second.

Going from `O=C(CCCCCCCn1cc(-c2cccnc2)nn1)Nc1ccccc1-c1ccccc1` to `O=C(NCc1cn(Cc2cccc(Oc3ccccc3)c2)nn1)c1cccnc1NCc1ccc(Cl)cc1`, the growth falls from 48.2% to 41.3%.

Going from `O=C(O)c1ccc(CO)o1` to `Cc1ccc(S(=O)(=O)N(CC[C@@H]2C[C@H]2c2cc3ccccc3o2)C(=O)NC2CCCCC2)cc1`, the growth falls from 103% to 99.8%.

Compared with `CN(C)CN1CCN(c2ccc3nc(-c4ccc5nc(-c6ccc(C(F)(F)F)cc6)[nH]c5c4)[nH]c3c2)CC1`, `Clc1ccc2[nH]c3c(NCCCN4CCOCC4)ncnc3c2c1` is higher in growth: 69.6% for the first, 92.9% for the second.

Going from `C#C[C@]1(O)CC[C@H]2[C@@H]3CC=C4c5sc(N=C(N)N)nc5CC[C@]4(C)[C@H]3CC[C@@]21C` to `CC(=[N-])N1CCC[C@@H](Nc2c3ccccc3nc3ccccc23)C1.[Cl][Pt].[NH-]CCC[NH-]`, the growth rises from 18.9% to 53.3%.

Compared with `Cc1ccc(/C=C(\C#N)n2nnc3cc(Cl)c(Cl)cc32)cc1`, `COc1cc(C2C=C(c3cccc(NC(C)=O)c3)Nc3ncnn32)cc(OC)c1OC` (centres undefined) is higher in growth: 17.7% for the first, 52% for the second.

Compound `O=C(/C=C/C12c3ccccc3C(c3ccccc31)C1C(=O)NC(=O)C12)c1ccccc1` (centres undefined) has a growth of 32.9%.

`O=C(NCCN1CCC(O)CC1)c1cc2c(o1)C(=O)c1ccccc1C2=O` was tested, and the growth was -98.1% (active).
For `CCOC(=O)c1c(C)nc2c(c1N)/C(=C/c1ccc(OC)cc1)C(=O)N2Cc1ccc(F)cc1`, the growth was -67.4% (active).
